Test results: the supplement of paper PMC6897291

Tested on: RIVA
Assay: growth inhibition by drug plus 177Lu-lilotomab satetraxetan (1 - RLU/untreated control) (fraction); higher = stronger inhibition
Conditions: 177Lu-lilotomab satetraxetan 0.5 ug/ml
Procedure: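 RIVA (RI-1) ABC-DLBCL cells were pretreated or not for 18 h with 0.5 ug/ml 177Lu-lilotomab satetraxetan (600 MBq/mg), washed and seeded (3000 cells/well) on 384-well plates pre-printed with the Selleck Cambridge Cancer Compound library. Viability was read by RealTime-Glo luminescence on days 3-6 after seeding. Effect = 1 - RLU/mean RLU of the 48 untreated no-drug control wells per plate; Bliss score = (M-E)/(1-Fa).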

Row | Structure (SMILES) | growth inhibition by drug plus 177Lu-lilotomab satetraxetan (10 nM, time (day): 3) | growth inhibition by drug plus 177Lu-lilotomab satetraxetan (10 nM, time (day): 4) | growth inhibition by drug plus 177Lu-lilotomab satetraxetan (10 nM, time (day): 5) | growth inhibition by drug plus 177Lu-lilotomab satetraxetan (10 nM, time (day): 6) | growth inhibition by drug plus 177Lu-lilotomab satetraxetan (100 nM, time (day): 3) | growth inhibition by drug plus 177Lu-lilotomab satetraxetan (100 nM, time (day): 4) | growth inhibition by drug plus 177Lu-lilotomab satetraxetan (100 nM, time (day): 5) | growth inhibition by drug plus 177Lu-lilotomab satetraxetan (100 nM, time (day): 6)
1 | CCOc1ccc(Cc2cc([C@@H]3O[C@H](CO)[C@@H](O)[C@H](O)[C@H]3O)ccc2Cl)cc1 [Dapagliflozin] | 0.595 | 0.635 | 0.644 | 0.658 | 0.517 | 0.574 | 0.572 | 0.572
2 | N#CC(c1ccnc(NCCc2cccnc2)n1)c1nc2ccccc2s1 (stereo not given) [JNK Inhibitor V] | 0.255 | 0.419 | 0.467 | 0.481 | 0.265 | 0.376 | 0.381 | 0.353
3 | Cc1oc(S(=O)(=O)N2CCCCC2)cc1NC(=O)Nc1ccccc1 | 0.422 | 0.557 | 0.585 | 0.576 | 0.511 | 0.598 | 0.601 | 0.574
4 | O=C(/C=C/c1cccnc1)NCCCCC1CCN(C(=O)c2ccccc2)CC1 | 0.991 | 0.991 | 0.99 | 0.99 | 0.99 | 0.99 | 0.991 | 0.991
5 | CCc1cncnc1N1CCN(Cc2nc3ccc(C(F)(F)F)cc3[nH]2)CC1 | 0.505 | 0.583 | 0.59 | 0.587 | 0.49 | 0.55 | 0.542 | 0.514
